Here are results for three molecules from the supplement of paper PMC8728848.

Holding throughout (test): glycan array binding signal (z-score within array); higher = stronger binding
Common to all, as to conditions: glycan notation: IUPAC condensed, linker removed

One test deals with Fuc(a1-2)Gal. The essentials:
(§1)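 Glycan array data came from 3228 arrays in the Consortium for Functional Glycomics database, and only arrays with an available protein sequence were kept. Glycan names were put into IUPAC-condensed notation, and columns mapping to the same glycan were averaged. The binding signal is a within-array Z-score, averaged across arrays of one protein sequence run at different concentrations or buffers and across linkers. A negative Z-score can be read as non-binding.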

For test [1], the target named is Fuc(a1-2)Gal(b1-3)GalNAc(b1-3)Gal. In short, it runs like this: as §1
Test [2] concerns the target Fuc(a1-2)Gal(b1-3)GlcNAc(b1-3)Gal(b1-4)Glc. The essentials:
as §1

Test [3] deals with Fuc(a1-2)[GalNAc(a1-3)]Gal(b1-3)GlcNAc. The essentials:
as §1

Test [4] has as its target Fuc(a1-3)[Gal(b1-4)]GlcNAc(b1-4)Gal(b1-4)[Fuc(a1-3)]GlcNAc(b1-4)Gal(b1-4)[Fuc(a1-3)]GlcNAc. In short, it runs like this:
as §1

In a further test the target is Fuc(a1-4)GlcNAc. The essentials:
as §1

For test [5], the target named is Gal(b1-3)GalNAc(b1-3)Gal(a1-4)Gal(b1-4)Glc. The essentials:
as §1

Test [6] concerns the target Gal(b1-4)GlcNAc(b1-3)Gal(b1-4)GlcNAc. In short, it runs like this:
as §1

In test [7] the target is Gal(b1-4)GlcNAc(b1-3)[Gal(b1-4)GlcNAc(b1-6)]GalNAc. In short, it runs like this: as §1
Another test addresses Gal3S(b1-4)GlcNAc6S. The essentials: as §1
Test [8] has as its target Neu5Ac(a2-3)Gal(b1-3)[Neu5Ac(a2-6)]GalNAc. The essentials:
as §1

For test [9], the target named is Neu5Ac(a2-6)Gal(b1-4)GlcNAc(b1-3)Gal(b1-4)GlcNAc. The essentials:
as §1

The next test has as its target Neu5Ac(b1-6)GalNAc. The essentials: as §1
The target in test [10] is Neu5Gc(a2-3)Gal(b1-4)[Fuc(a1-3)]GlcNAc. In short, it runs like this: as §1
In another test the target is Fuc(a1-2)Gal(b1-3)GlcNAc. The essentials:
as §1

For a further test, the target named is Fuc(a1-2)[Gal(a1-3)]Gal. The essentials:
as §1

A further test concerns the target Gal(a1-3)Gal(b1-3)GlcNAc. The essentials:
as §1

For the next test, the target named is Gal(a1-3)Gal(b1-4)Glc. In short, it runs like this: as §1
The next test deals with Gal(a1-6)Glc. In short, it runs like this:
as §1

The target in another test is Gal(b1-3)Gal(b1-4)GlcNAc. In short, it runs like this: as §1
For test [11], the target named is Gal(b1-3)GlcNAc(b1-3)Gal(b1-4)Glc. In short, it runs like this:
as §1

In test [12] the target is Gal(b1-3)[Fuc(a1-4)]GlcNAc. The essentials: as §1
Test [13] deals with Gal(b1-4)GlcNAc(b1-3)[GlcNAc(b1-6)]Gal(b1-4)GlcNAc. In short, it runs like this: as §1
For test [14], the target named is Gal(b1-4)GlcNAc(b1-6)[Gal(b1-3)]GalNAc. In short, it runs like this: as §1
The target of another test is Gal3S(b1-4)Glc. The essentials:
as §1

A further test concerns the target Gal6S(b1-4)Glc6S. The essentials: as §1
In the next test the target is Gal6S(b1-4)GlcNAc6S. In short, it runs like this:
as §1

Test [15] has as its target GalNAc(b1-3)Gal(a1-4)Gal(b1-4)GlcNAc. In short, it runs like this: as §1
The target in test [16] is GlcNAc(b1-2)Gal(b1-3)GalNAc. In short, it runs like this:
as §1

The target in test [17] is GlcNAc(b1-4)Gal(b1-4)GlcNAc. In short, it runs like this:
as §1

In test [18] the target is Man(a1-2)Man(a1-2)Man(a1-3)Man. The essentials: as §1
In test [19] the target is Man(a1-2)Man(a1-3)[Man(a1-2)Man(a1-6)]Man(a1-6)[Man(a1-2)Man(a1-2)Man(a1-3)]Man(b1-4)GlcNAc(b1-4)GlcNAc. The essentials: as §1
Test [20] concerns the target Neu5Ac(a2-3)Gal(b1-3)GalNAc. The essentials:
as §1

Test [21] has as its target Neu5Ac(a2-3)Gal(b1-4)GlcNAc(b1-2)Man(a1-3)[Neu5Ac(a2-6)Gal(b1-4)GlcNAc(b1-2)Man(a1-6)]Man(b1-4)GlcNAc(b1-4)GlcNAc. In short, it runs like this: as §1
Test [22] deals with Neu5Ac(a2-3)Gal(b1-4)GlcNAc(b1-6)[Gal(b1-3)]GalNAc. In short, it runs like this:
as §1

A further test concerns the target Neu5Ac(a2-8)Neu5Ac. The essentials: as §1
For test [23], the target named is Neu5Ac9Ac(a2-6)Gal(b1-4)GlcNAc. The essentials:
as §1

Test [24] concerns the target Neu5Gc(b2-6)Gal(b1-4)GlcNAc. In short, it runs like this: as §1
Test [25] concerns the target Fuc(a1-3)[Gal3S(b1-4)]GlcNAc6S. In short, it runs like this:
as §1

The target of another test is Gal(a1-3)Gal(b1-4)GlcNAc. In short, it runs like this: as §1
Another test addresses Gal(a1-4)Gal(b1-4)Glc. In short, it runs like this:
as §1

The target of a further test is Gal(b1-3)GlcNAc. In short, it runs like this: as §1
In test [26] the target is Gal(b1-3)[Fuc(a1-4)]GlcNAc(b1-3)Gal(b1-4)[Fuc(a1-3)]GlcNAc. In short, it runs like this:
as §1

The target of another test is Gal(b1-4)Glc. In short, it runs like this:
as §1

The target of a further test is Gal(b1-4)Glc6S. The essentials:
as §1

In test [27] the target is Gal(b1-4)GlcNAc(b1-3)Gal(b1-4)GlcNAc(b1-3)Gal(b1-4)GlcNAc. The essentials:
as §1

For a further test, the target named is Gal3S(b1-4)GlcNAc. The essentials: as §1
Test [28] has as its target Gal3S(b1-4)[Fuc(a1-3)]Glc. The essentials: as §1
For another test, the target named is Gal3S4S(b1-4)GlcNAc. In short, it runs like this: as §1
For a further test, the target named is Gal3S6S(b1-4)GlcNAc6S. The essentials: as §1
The target in a further test is Gal4S(b1-4)GlcNAc. The essentials: as §1
The target in another test is Glc(a1-6)Glc(a1-6)Glc. The essentials: as §1
Test [29] concerns the target Man(a1-2)Man(a1-2)Man(a1-6)[Man(a1-3)]Man. In short, it runs like this:
as §1

Another test concerns the target Man(a1-2)Man(a1-3)Man. In short, it runs like this:
as §1

In test [30] the target is Neu5Ac(a2-3)Gal(b1-3)GalNAc(b1-3)Gal(b1-4)GlcNAc. In short, it runs like this: as §1
For test [31], the target named is Neu5Ac(a2-3)Gal(b1-4)[Fuc(a1-3)]GlcNAc6S. The essentials:
as §1

Test [32] deals with Neu5Ac(a2-6)Gal(b1-4)GlcNAc(b1-2)Man(a1-3)[Gal(b1-4)GlcNAc(b1-2)Man(a1-6)]Man(b1-4)GlcNAc(b1-4)GlcNAc. The essentials: as §1

About 410 targets per protein were measured; listed, in parts, are those with the strongest signals and a random draw of the rest.

B1: Siglec-H (Mus musculus), Q4QQK7 (protein)
chain: MLLSRLLPLLWVLKWASGNCFILPREVIGTYPSLTLELQSVTVQEGLCVLVPCHLIEYPMNRWSDAAFGYWFHEGENTHPDSLVATNKPYQLVQKEMQSRFHFSGDCSLDIRDAQKGDNGSYFFRLEKGGKTWNFCEERISVHVTDLTHSPNISIPQTLELGRPTNVMCSVPWACERGTPPIFSWMSAALISLGPTTTLSSVLTLTPRLQDHGTNLTCQVTFPGAGVTVQKTIQLNVTYNSQNSTAHVSGRVGPGKPRPLADVVQVAMGEAAIKFLLLGICFFFLSKRSHTKRVERPATHMDQAHAVMD
With B1, the “glycan array binding signal (z-score)” value with Fuc(a1-2)Gal was -0.112; in test [1], 2.48; in [2], 2.46; in [3], -0.271; in test [4], -0.236; in the test with Fuc(a1-4)GlcNAc, -0.188. For the same molecule, the “glycan array binding signal (z-score)” value in test [5] is -0.31; in test [6] it was -0.348; in test [7], 6.24; with Gal3S(b1-4)GlcNAc6S, -0.224; in test [8], 2.4; in test [9] it was 1.02. For the same molecule, the “glycan array binding signal (z-score)” value in the test with Neu5Ac(b1-6)GalNAc is 0.697; in test [10], -0.29.

B2: Langerin CRD (Homo sapiens), Q9UJ71 (protein)
chain: QVVSQGWKYFKGNFYYFSLIPKTWYSAEQFCVSRNSHLTSVTSESEQEFLYKTAGGLIYWIGLTKAGMEGDWSWVDDTPFNKVQSVRFWIPGEPNNAGNNEHCGNIKAPSLQAWNDAPCDKTFLFICKRPYVPSEPSAWSHPQFEK
For the molecule B2, the “glycan array binding signal (z-score)” value with Fuc(a1-2)Gal is 0.647; with Fuc(a1-2)Gal(b1-3)GlcNAc, 0; with Fuc(a1-2)[Gal(a1-3)]Gal, 4.04; in the test with Gal(a1-3)Gal(b1-3)GlcNAc it was -0.623; in the test with Gal(a1-3)Gal(b1-4)Glc it was -0.487; with Gal(a1-6)Glc, -0.427. The “glycan array binding signal (z-score)” value with Gal(b1-3)Gal(b1-4)GlcNAc is -0.488; in test [11] it was -0.48; in [12] it was -0.279; in test [13], 0.314; in [14], -0.489; with Gal3S(b1-4)Glc, -0.325. Further, the “glycan array binding signal (z-score)” value is 4.01 with Gal6S(b1-4)Glc6S; 6.72 with Gal6S(b1-4)GlcNAc6S; -0.356 in test [15]; 4.61 in test [16]; 1.57 in test [17]; 4.1 in test [18]. For the same molecule, the “glycan array binding signal (z-score)” value in test [19] is -0.352; in test [20] it was -0.547; in test [21], -0.647; in test [22], -0.693; with Neu5Ac(a2-8)Neu5Ac it was -0.544; in test [23], -0.422. Besides, the “glycan array binding signal (z-score)” value in test [24] is -0.263.

B3: NESD (Drosophila melanogaster), NP_610025.1 (protein)
chain: MGHHHHHHSSGVDLGTENLYFQSMMEVFTFEKSYLERLKEAEAVLSWEGAVMPASQVRSEWKSYVELKIEPAGWQAIWKIPRVICEDLKLRYPTIVYGYVEQVIFDELKAVFVVTAVQDSDVHLPESNEVSLVELWPTVQQENAALNVDTTAECIDRLRFFYTHVWMPWDKDYDDDRDWVQQHLQARIQLVCDLSKNRLPRPLALHMRTLLAEAKYIQQRLDYLELDLSDAESDDEAVELNDSVAEPARKQSKAGSANGCLNVSSLPVTDLMCLHLRMAIIRSEFEILENPEMRRAYSELQSNSLKRLRCSSGRTRQSEDLLVERNSISHVVTLPGKLQQQLELLKLAQTLVKPESKVQLSNTLQDVLSICQSNDDILLSPGEHTIKFLEHLNDNGSLRGLTQPEAILSPAADLSLLPVVCSSDEDSTLLVIDGDYTLSELVLDCRHVRRGILLRNGTLTMRGCRLLGDGSSSTQEGIVCMPGASVELKSCLIENFAVGVSMRPKSSAELGSVQFKTCKTGLELLEKSASVNLQGSKCSFENCALGILADGFVLGEQRTEKVLVLNKFSELQRYNEDNLLGNCSFYNCKKNVRVFNESGQLLAQRSHQQLLEDELGGENKENIQLV
As for B3, the “glycan array binding signal (z-score)” value with Fuc(a1-2)Gal was 0.437; in test [25] it was 1.18; in the test with Gal(a1-3)Gal(b1-4)Glc it was -0.126; with Gal(a1-3)Gal(b1-4)GlcNAc, -0.108; with Gal(a1-4)Gal(b1-4)Glc, -0.242; with Gal(b1-3)GlcNAc, -0.219. Further, the “glycan array binding signal (z-score)” value is -0.47 in [26]; 3.98 in the test with Gal(b1-4)Glc; 2.75 with Gal(b1-4)Glc6S; 0.201 in [6]; 0.303 in [27]; 0.142 in the test with Gal3S(b1-4)GlcNAc. For the same molecule, the “glycan array binding signal (z-score)” value in test [28] was -0.195; in the test with Gal3S4S(b1-4)GlcNAc, 0.201; with Gal3S6S(b1-4)GlcNAc6S, 1.17; with Gal4S(b1-4)GlcNAc, 0.349; with Glc(a1-6)Glc(a1-6)Glc, 6.3; in [29], -0.364. Besides, the “glycan array binding signal (z-score)” value with Man(a1-2)Man(a1-3)Man was -0.316; in test [19], 0.313; in [30], 0.016; in test [31], 0.068; in [32], 0.256.
